Test systems include DU-145 prostate; K-562 leukemia; MALME-3M melanoma; MDA-MB-231 breast; RXF 393 renal; SF-268 CNS; SF-295 CNS; SF-539 CNS; UACC-257 melanoma; M14 melanoma.
Holding throughout (assay): NCI-60 one-dose screen, 48 h (100 = growth as untreated, 0 = no growth, -100 = all killed)
Common to all, as to conditions: 10 µM unless noted

SMILES strings stand for the structures. “And” between values parts separate entries of the source, which are not always exact repeats. Equal values may be shown once. The panel holds about 83,000 compounds, 20% with a hit somewhere; the sample as a whole holds those more often.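 Assay: single dose, 48 h. Readout: percent growth (0 = no net growth; negative = cell death). Active: <10.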 The source made the active and inactive calls.

Take `Cc1cc(-c2cc(C)c(O)c(C)c2)cc(C)c1O`: the growth with DU-145 prostate is 104% (inactive); in the assay on K-562 leukemia, 31.9% (inactive); in the assay with MALME-3M melanoma it was 75% (inactive); in the assay with MDA-MB-231 breast it was 75.6% (inactive); in the assay with RXF 393 renal it was 63.5% (inactive); with SF-268 CNS it was 92.9% (inactive). Moreover, the growth in the assay with SF-295 CNS was 86.1% (inactive); in the assay with SF-539 CNS, 84.9% (inactive); in the assay on UACC-257 melanoma, 92% (inactive).
For the compound `CCCCOc1ccc(Nc2cc(Cl)ccc2C(=O)O)cn1`, the growth in the assay with DU-145 prostate is 120% (inactive) and 121% (inactive); in the assay on K-562 leukemia, 107% (inactive) and 108% (inactive); in the assay with MALME-3M melanoma it was 140% (inactive) and 121% (inactive); in the assay on MDA-MB-231 breast, 113% (inactive) and 111% (inactive); in the assay with RXF 393 renal, 130% (inactive) and 104% (inactive); in the assay with SF-268 CNS, 111% (inactive) and 107% (inactive). In addition, the growth in the assay with SF-295 CNS was 108% (inactive) and 109% (inactive); in the assay on SF-539 CNS, 99.1% (inactive) and 97.7% (inactive); in the assay with UACC-257 melanoma it was 111% (inactive) and 98.2% (inactive); with M14 melanoma, 101% (inactive) and 107% (inactive).
Consider `CC(C)C(C)(C)c1ccc(O)cc1`, for which the growth with DU-145 prostate is 107% (inactive); in the assay with K-562 leukemia, 50.4% (inactive); in the assay with MALME-3M melanoma, 107% (inactive); in the assay with MDA-MB-231 breast it was 108% (inactive); in the assay with RXF 393 renal it was 112% (inactive); in the assay with SF-268 CNS, 99.8% (inactive). The growth in the assay on SF-295 CNS is 118% (inactive); in the assay with SF-539 CNS, 99.4% (inactive); in the assay on UACC-257 melanoma it was 104% (inactive); with M14 melanoma it was 105% (inactive).
As to `CC1(C)COC(=S)N1`, the growth was 114% (inactive) with DU-145 prostate; 91.7% (inactive) with K-562 leukemia; 104% (inactive) with MALME-3M melanoma; 96.5% (inactive) in the assay with MDA-MB-231 breast; 98.8% (inactive) with RXF 393 renal; 107% (inactive) with SF-268 CNS. The growth was 98.4% (inactive) in the assay with SF-295 CNS, 107% (inactive) in the assay with SF-539 CNS, 99.6% (inactive) in the assay on UACC-257 melanoma and 101% (inactive) in the assay on M14 melanoma.
`CC(=O)NCC(=O)c1ccc([N+](=O)[O-])cc1`: the growth in the assay with DU-145 prostate was 109% (inactive); in the assay with K-562 leukemia it was 101% (inactive); with MALME-3M melanoma, 101% (inactive); with MDA-MB-231 breast, 97.7% (inactive); with SF-268 CNS, 99.1% (inactive); with SF-295 CNS it was 106% (inactive). Further, the growth was 109% (inactive) with SF-539 CNS and 101% (inactive) in the assay on UACC-257 melanoma.
On to `C/C(=C\c1ccccc1)c1ccccn1`, for which the growth in the assay with DU-145 prostate was 112% (inactive); in the assay with K-562 leukemia, 105% (inactive); in the assay with MALME-3M melanoma it was 102% (inactive); in the assay on MDA-MB-231 breast it was 91% (inactive); in the assay on SF-268 CNS, 99.3% (inactive); with SF-295 CNS it was 113% (inactive). Besides, the growth in the assay with SF-539 CNS is 98.1% (inactive); with UACC-257 melanoma, 105% (inactive); with M14 melanoma, 108% (inactive).
Turning to `CCCCCCCCCCCCCCCCC(C(=O)O)C(O)(CC(=O)O)C(=O)O` (stereo not drawn), the growth in the assay with DU-145 prostate is 124% (inactive) and -1.43% (active); in the assay on K-562 leukemia it was 90.9% (inactive) and 1.15% (active); in the assay with MALME-3M melanoma, 108% (inactive) and -8.6% (active); in the assay on MDA-MB-231 breast, 126% (inactive) and 14.1% (inactive); in the assay on RXF 393 renal, 98.4% (inactive) and 9.56% (active); in the assay on SF-268 CNS it was 116% (inactive) and 10% (inactive). Moreover, the growth with SF-295 CNS is 15.4% (inactive); in the assay with SF-539 CNS, 109% (inactive) and -20.3% (active); in the assay on UACC-257 melanoma, 115% (inactive) and 18.2% (inactive); in the assay on M14 melanoma, 102% (inactive) and -34.8% (active).
For the compound `CCCCCCCCCCNC(=O)CI`, the growth in the assay on DU-145 prostate is 99.1% (inactive); in the assay on K-562 leukemia, 0.309% (active); in the assay on MDA-MB-231 breast, 9.39% (active); in the assay with RXF 393 renal, -86.5% (active); in the assay on SF-268 CNS it was 37.1% (inactive); with SF-539 CNS, 39.1% (inactive). Also, the growth with UACC-257 melanoma is 66.3% (inactive).
Turning to `CC1CCC2(C(=O)O)CCC3(C)C(=CCC4C5(C)CCC(O)C(C)(C)C5CCC43C)C2C1C` (stereo not drawn), the growth is 44% (inactive) and 75.8% (inactive) in the assay with DU-145 prostate; 14.4% (inactive) and 62.6% (inactive) with K-562 leukemia; 81.4% (inactive) and 88.9% (inactive) with MALME-3M melanoma; 28.1% (inactive) and 71.6% (inactive) in the assay with MDA-MB-231 breast; 40.9% (inactive) and 79.5% (inactive) with RXF 393 renal; 28.9% (inactive) and 75.7% (inactive) in the assay on SF-268 CNS. The growth was 28% (inactive) and 89.7% (inactive) in the assay on SF-295 CNS; 43.1% (inactive) and 79% (inactive) with SF-539 CNS; 39.8% (inactive) and 90.1% (inactive) with UACC-257 melanoma; 41.1% (inactive) in the assay on M14 melanoma.
On to `c1ccc(-c2nc3ccccc3s2)cc1`, for which the growth in the assay on DU-145 prostate is 113% (inactive); with K-562 leukemia it was 102% (inactive); in the assay on MALME-3M melanoma it was 97.5% (inactive); in the assay on MDA-MB-231 breast it was 68.5% (inactive); in the assay on RXF 393 renal it was 106% (inactive); in the assay with SF-268 CNS, 95% (inactive). For the same compound, the growth with SF-295 CNS was 97.9% (inactive); in the assay with SF-539 CNS, 96% (inactive); in the assay with UACC-257 melanoma, 98.5% (inactive); with M14 melanoma, 97.3% (inactive).
In the case of `COc1ccc(Nc2ccc3ccccc3c2)cc1`, the growth in the assay with DU-145 prostate is 83.2% (inactive); in the assay with K-562 leukemia it was 31.6% (inactive); in the assay on MDA-MB-231 breast it was 77.9% (inactive); in the assay on RXF 393 renal it was 58.6% (inactive); in the assay with SF-268 CNS, 81.2% (inactive); with SF-295 CNS it was 79.6% (inactive). In addition, in the assay on SF-539 CNS, the growth is 93.1% (inactive).
For the compound `NN1CCOC(c2ccccc2)C1` (stereo not drawn), the growth is 102% (inactive) in the assay on DU-145 prostate; 10.3% (inactive) in the assay with K-562 leukemia; 99.1% (inactive) in the assay with MDA-MB-231 breast; 101% (inactive) in the assay with RXF 393 renal; 99.6% (inactive) with SF-268 CNS; 118% (inactive) in the assay on SF-295 CNS. Also, the results for the growth in the assay with SF-539 CNS and in the assay with UACC-257 melanoma were 100% (inactive) and 103% (inactive), respectively.

The values above are taken from PubChem BioAssay (NCI).
